Data reported in the supplement of paper PMC12350171.
Counter-ions that a name gives are not always drawn.

Tested on: Haemophilus parainfluenzae
Test: growth AUC normalised to DMSO control (fraction of control); higher = less growth inhibition, active = hit call of the paper
Settings: 20 µM;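 active = AUC significantly below DMSO controls by Student t-fit with adjusted P under 0.01; inactive = not significantly reduced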
How it was run: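 For the AUC endpoint, growth curves were integrated by the trapezoidal rule up to the exponential-to-stationary transition and normalised to DMSO controls on the same plate. The curves came from OD578 readings taken hourly for 24 h, in three biological replicates. Pathogens had been passaged anaerobically twice and inoculated at an OD578 of 0.01 into pre-reduced mGAM plates carrying 20 μM compound and 1% DMSO, sealed with breathable membranes. Medium for Haemophilus parainfluenzae also contained hemin and NAD.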

| Structure (SMILES) | growth AUC normalised to DMSO control |
| --- | --- |
| Clc1ccc(C(Cn2ccnc2)OCc2ccsc2Cl)c(Cl)c1 (centres undefined) [Tioconazole] | 0.934 (inactive) |
| CC(=O)Oc1ccccc1C(=O)O [Acetylsalicylic acid] | 1.08 (inactive) |
| CC(=O)OCC(=O)NCCCOc1cccc(CN2CCCCC2)c1 [Roxatidine acetate hydrochloride] | 0.971 (inactive) |
| C1CCC(C(CC2CCCCN2)C2CCCCC2)CC1 (centres undefined) [Perhexiline maleate] | 0.977 (inactive) |
| CNCCCC1c2ccccc2C=Cc2ccccc21 [Protriptyline hydrochloride] | 0.977 (inactive) |
| CN(C)CCn1nnnc1SCC1=C(C(=O)O)N2C(=O)[C@@H](NC(=O)Cc3csc(N)n3)[C@H]2SC1 [Cefotiam hydrochloride] | 0.0401 (active) |
| OC(CCN1CCCC1)(c1ccccc1)C1CCCCC1 (centres undefined) [Procyclidine hydrochloride] | 0.962 (inactive) |
| CCN(CC)CCOC(=O)C1(c2ccc([N+](=O)[O-])cc2)CCCC1 [Nitrocaramiphen hydrochloride] | 1.01 (inactive) |
| CC(=O)N(CC(C)C(=O)O)c1c(I)cc(I)c(N)c1I (centres undefined) [Iocetamic acid] | 0.965 (inactive) |
| COC(=O)C1=C(C)NC(C)=C(C(=O)OCCN(C)Cc2ccccc2)C1c1cccc([N+](=O)[O-])c1 (centres undefined) [Nicardipine hydrochloride] | 1.01 (inactive) |
| c1ccc2[nH]c(-c3cscn3)nc2c1 [Tiabendazole] | 1.06 (inactive) |
| Cc1cn[nH]c1 [Fomepizole] | 0.954 (inactive) |
| CN(C)[C@@H]1C(=O)C(C(N)=O)=C(O)[C@@]2(O)C(=O)C3=C(O)c4c(O)ccc(Cl)c4[C@@H](O)[C@H]3C[C@@H]12 [Demeclocycline hydrochloride] | 0.0384 (active) |
| Nc1nc(NC2CC2)c2ncn([C@H]3C=C[C@@H](CO)C3)c2n1 [Abacavir sulfate] | 0.979 (inactive) |
| CCC(=O)OCC(=O)[C@@]1(OC(=O)CC)[C@@H](C)C[C@H]2[C@@H]3CCC4=CC(=O)C=C[C@]4(C)[C@@]3(Cl)[C@@H](O)C[C@@]21C [Beclomethasone dipropionate] | 0.969 (inactive) |
| C[C@H](CS)C(=O)N1CCC[C@H]1C(=O)O [Captopril] | 1.05 (inactive) |
| CC(=O)N[C@@H](CC(=O)O)C(=O)N[C@@H](CCC(=O)O)C(=O)O [Spaglumic acid] | 1.04 (inactive) |
| CCCN[C@H]1CCc2nc(N)sc2C1 [Pramipexole dihydrochloride] | 0.985 (inactive) |
| CNCCC(Oc1ccc(C(F)(F)F)cc1)c1ccccc1 (centres undefined) [Fluoxetine hydrochloride] | 1 (inactive) |
| Nc1ncnc2c1ncn2C1OC(COP(=O)(O)O)C(O)C1O (centres undefined) [Adenosine 5'-monophosphate monohydrate] | 0.982 (inactive) |

| Structure (SMILES) | growth AUC normalised to DMSO control |
| --- | --- |
| CC(C(=O)O)c1ccc(-c2ccccc2)c(F)c1 (centres undefined) [Flurbiprofen] | 0.943 (inactive) |
| CCCC1O[C@@H]2C[C@H]3[C@@H]4CCC5=CC(=O)C=C[C@]5(C)[C@H]4[C@@H](O)C[C@]3(C)[C@]2(C(=O)CO)O1 (some centres undefined) [Budesonide] | 0.964 (inactive) |
| CC1(C)O[C@@H]2[C@@H](CO[C@@]3(COS(N)(=O)=O)OC(C)(C)O[C@@H]23)O1 [Topiramate] | 1.03 (inactive) |
| COc1cc2ncnc(Nc3ccc(F)c(Cl)c3)c2cc1OCCCN1CCOCC1 [Gefitinib] | 0.971 (inactive) |
| O=C(O)c1ccccc1C(=O)Nc1ccc(S(=O)(=O)Nc2nccs2)cc1 [Phthalylsulfathiazole] | 1 (inactive) |
| N=C(N)NCC1COC2(CCCCC2)O1 (centres undefined) [Guanadrel sulfate] | 0.967 (inactive) |
| C[C@@H]1C[C@H]2[C@@H]3C[C@H](F)C4=CC(=O)C=C[C@]4(C)[C@@]3(F)[C@@H](O)C[C@]2(C)[C@@]1(O)C(=O)CO [Flumethasone] | 1 (inactive) |
| O=C(O)c1cc(-c2ccc(F)cc2F)ccc1O [Diflunisal] | 0.916 (inactive) |
| COc1ccccc1N1CCN(CCCCNC(=O)c2ccc3ccccc3c2)CC1 | 0.997 (inactive) |
| COC(=O)Nc1nc2cc(C(=O)c3ccccc3)ccc2[nH]1 [Mebendazole] | 0.983 (inactive) |
| CCCCOC(=O)c1ccc(N)cc1 [Butamben] | 1 (inactive) |
| CC[C@H]1OC(=O)[C@H](C)[C@@H](O[C@H]2C[C@@](C)(OC)[C@@H](O)[C@H](C)O2)[C@H](C)[C@@H](O[C@@H]2O[C@H](C)C[C@H](N(C)C)[C@H]2O)[C@](C)(O)C[C@@H](C)[C@@H]2N[C@@H](COCCOC)O[C@H]([C@H]2C)[C@]1(C)O [Dirithromycin] | 0.0968 (active) |
| O=c1[nH]c(=O)n([C@H]2C[C@H](O)[C@@H](CO)O2)cc1I [Idoxuridine] | 0.942 (inactive) |
| CCCCN(CCCC)CCC(O)c1cc2c(Cl)cc(Cl)cc2c2cc(C(F)(F)F)ccc12 (centres undefined) [Halofantrine hydrochloride] | 1.06 (inactive) |
| CCN(CC)CCCC(C)Nc1ccnc2cc(Cl)ccc12 (centres undefined) [Chloroquine diphosphate] | 1.01 (inactive) |
| O=C(O)CCc1nc(-c2ccccc2)c(-c2ccccc2)o1 [Oxaprozin] | 1.08 (inactive) |
| COc1ccc(C(=O)NCc2ccc(OCCN(C)C)cc2)cc1OC [Itopride] | 0.993 (inactive) |
| C[N+]1(CCCCC[N+]2(C)CCCC2)CCCC1 [Pentolinium bitartrate] | 0.96 (inactive) |
| CCOc1ccc2ccccc2c1C(=O)N[C@@H]1C(=O)N2[C@@H]1SC(C)(C)[C@@H]2C(=O)O [Nafcillin sodium salt monohydrate] | 0.899 (inactive) |
